Measurements published in PubChem BioAssay (NCI).
Compounds without any hit were thinned out: in the full panel of roughly 83,000, 20% have a hit.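 Treatment: one concentration, 48 hours, 96-well format. Scoring: percent growth, with anything below 10 considered active.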 Active and inactive are the calls of the source.

Tests used:
Assay in all cases: NCI-60 one-dose screen, 48 h (100 = growth as untreated, 0 = no growth, -100 = all killed)
Details in all cases: 10 µM unless noted
[1] = system: NCI-H23 lung
[2] = system: NCI-H226 lung
[3] = system: NCI-H322M lung
[4] = system: HOP-62 NSCLC
[5] = system: HOP-92 NSCLC
[6] = system: NCI-H522 lung
[7] = system: A549/ATCC NSCLC
[8] = system: 786-0 renal
[9] = system: COLO 205 colon
[10] = system: DU-145 prostate
[11] = system: K-562 leukemia
[12] = system: MALME-3M melanoma
[13] = system: MDA-MB-231 breast
[14] = system: RXF 393 renal
[15] = system: SF-268 CNS
[16] = system: SF-295 CNS
[17] = system: SF-539 CNS
[18] = system: UACC-257 melanoma
[19] = system: M14 melanoma

Measured: growth

O=c1c(-c2nc(-c3ccccc3)c(-c3ccccc3)[nH]2)coc2ccc(F)cc12
inactive: [1] 60.7% | [2] 65.1% | [3] 73.1% | [4] 70.1% | [5] 88.1% | [6] 71.7% | [7] 40% | [8] 87.2% | [9] 53% | [10] 46.1% | [11] 32.5% | [12] 52% | [13] 64% | [14] 92.3% | [15] 64% | [16] 71.5% | [17] 70.9% | [18] 77.6% | [19] 53.3%

COc1ccc([C@H]2C(C(=O)c3ccc(Cl)cc3)C3(N[C@@H]2c2ccccc2)C(=O)Nc2ccccc23)cc1 (stereo not given in full)
active: [9] -6.01%
inactive: [1] 21.2% | [2] 24.9% | [3] 54.5% | [4] 51% | [5] 23% | [6] 29.5% | [7] 31% | [8] 28.4% | [10] 52% | [11] 18.8% | [12] 32.2% | [13] 25.8% | [14] 15.8% | [15] 37.3% | [16] 15.2% | [17] 34.5% | [18] 44% | [19] 53%

Nc1nnc(-c2cncc(Br)c2)c(-c2c[nH]c3ccc(Cl)cc23)n1
inactive: [1] 84.5% | [2] 74% | [3] 80.9% | [4] 91.9% | [5] 90.9% | [6] 68.1% | [7] 82.9% | [8] 73.9% | [9] 113% | [10] 99.4% | [11] 30.5% | [12] 99.3% | [13] 74.7% | [14] 63.5% | [15] 88.6% | [16] 92.4% | [17] 72.5% | [18] 108% | [19] 86.4%

COc1cc(C=O)ccc1OC(=O)c1cc(-c2ccc(C)cc2)n(-c2ccc(S(C)(=O)=O)cc2)n1
inactive: [1] 101% | [2] 138% | [3] 101% | [4] 102% | [5] 98.3% | [6] 93.3% | [7] 103% | [8] 102% | [9] 126% | [10] 108% | [11] 86.5% | [12] 102% | [13] 97.3% | [14] 117% | [15] 116% | [16] 103% | [17] 105% | [18] 101% | [19] 109%

c1n[nH]cc1-c1nc2ccc3[nH]ncc3c2c2c1CC1(CCOCC1)CC2
active: [6] 7.31% | [14] -15.8%
inactive: [1] 44.2% | [2] 27.3% | [3] 48.6% | [4] 55.5% | [5] 70.7% | [7] 44.7% | [8] 48.2% | [9] 30.3% | [10] 41.6% | [11] 39.5% | [12] 22.6% | [13] 59.4% | [15] 34.4% | [16] 65.8% | [17] 26.6% | [18] 53% | [19] 23.9%

COc1cc(CNC(=O)C[C@H](C)CCC=C(C)C)ccc1OCc1cn(-c2ccc(Cl)c(Cl)c2)nn1
active: [17] 5.3%
inactive: [1] 68.5% | [2] 50.5% | [3] 82.5% | [4] 95.7% | [5] 51.6% | [6] 61.5% | [7] 46.5% | [8] 80.4% | [9] 53.6% | [10] 76.8% | [11] 51.9% | [12] 77.4% | [13] 75.7% | [14] 74.8% | [15] 58.4% | [16] 80.5% | [18] 91% | [19] 89%

COc1c(B(O)O)cc(F)cc1-c1nc2ccc3[nH]ncc3c2c2c1COCC2
active: [14] -5.84%
inactive: [1] 78.3% | [2] 50.8% | [3] 78.4% | [4] 49.5% | [5] 18.1% | [6] 14.5% | [7] 92.5% | [8] 46.1% | [9] 38.1% | [10] 73.5% | [11] 63.7% | [12] 126% | [13] 33.4% | [15] 44.9% | [16] 77.2% | [17] 21.7% | [18] 97.5% | [19] 114%

O=C(N/N=C/c1occc1Br)c1[nH]c2ccc(Br)cc2c1-c1ccccc1
active: [1] -100% | [2] -82.5% | [3] -81.2% | [4] -69.1% | [5] -74.1% | [6] -86.9% | [7] -41.7% | [8] -76.6% | [9] -73.5% | [10] -78.4% | [11] 6.6% | [12] -94.9% | [13] -83.1% | [14] -88.2% | [15] -65.9% | [16] -91.2% | [17] -100% | [18] -68.2% | [19] -84.5%

NS(=O)(=O)c1ccc(Nc2nc(SCC(=O)c3ccc(F)cc3)nc3ccccc23)cc1
inactive: [1] 41.8% | [2] 50.1% | [3] 58.7% | [4] 54.4% | [5] 56.3% | [6] 42.1% | [7] 53.8% | [8] 68.9% | [9] 77% | [10] 52.9% | [11] 24.1% | [12] 31.7% | [13] 51.7% | [14] 63.5% | [15] 46.8% | [16] 59.9% | [17] 53.2% | [18] 77.9% | [19] 56%

C=CCSc1nnc(-c2ccc(-c3nc4ccccc4[nH]3)cc2)o1
inactive: [1] 89.9% | [2] 95.5% | [3] 97.7% | [4] 84.2% | [5] 79.1% | [6] 70.4% | [7] 73.5% | [8] 77.6% | [9] 82.6% | [10] 77.1% | [11] 46% | [12] 77.4% | [13] 92.2% | [14] 71.3% | [15] 87.4% | [16] 76.2% | [17] 82.2% | [18] 88.2% | [19] 73.5%

O=C1c2cccc3c(N4CCN(c5ccccc5)CC4)ccc(c23)C(=O)N1c1cccc(-c2nn(-c3ccccc3)cc2-c2nc3ccccc3s2)c1
inactive: [1] 88.5% | [2] 82% | [3] 97% | [4] 110% | [5] 120% | [6] 108% | [7] 113% | [8] 102% | [9] 110% | [10] 108% | [11] 91.1% | [12] 88.8% | [13] 95.1% | [14] 106% | [15] 101% | [16] 103% | [17] 95.1% | [18] 113% | [19] 104%

CN(C)c1nc(NCCNS(=O)(=O)c2ccc(C3=Nc4c(N)nc(N)nc4NC(c4ccc(Cl)cc4)C3)cc2)nc(N2CCOCC2)n1 (stereo not given)
active: [5] -10.8% | [14] 2.28%
inactive: [1] 69.2% | [2] 58.6% | [3] 69.3% | [4] 57.1% | [6] 65.3% | [7] 63.4% | [8] 40.7% | [9] 66.5% | [10] 67.1% | [11] 15.7% | [12] 62.4% | [13] 12% | [15] 53.4% | [16] 38.5% | [17] 43% | [18] 75.7% | [19] 45.5%

Cc1ccc(Nc2nnc(-c3c[nH]c4ccccc34)o2)c(C)c1
active: [6] -30.4% | [8] 1.66% | [9] -55.5% | [11] 6.22% | [13] -1.28% | [14] -11.9% | [16] 9.91% | [17] -32.4%
inactive: [1] 16.2% | [2] 43.9% | [3] 40.2% | [4] 23.2% | [5] 21.8% | [7] 12.6% | [10] 16.5% | [12] 39.1% | [15] 32.5% | [18] 60.9% | [19] 15.6%

Cc1ccc(-c2cc(C(=O)N=Nc3c(O)[nH]c4ccc(F)cc34)c3ccccc3n2)cc1
active: [4] 6.08% | [17] -39.7%
inactive: [1] 15.1% | [2] 59% | [3] 44.4% | [5] 104% | [6] 25.5% | [7] 11.2% | [8] 44% | [9] 73.9% | [10] 51.1% | [11] 60.8% | [12] 48.4% | [13] 11% | [14] 109% | [15] 65.3% | [16] 98.7% | [18] 69% | [19] 79.6%

O=C(Cc1c(-c2cccc([N+](=O)[O-])c2)n(-c2ncnc3c2c(-c2ccccc2)c(-c2ccccc2)n3Cc2ccccc2)[nH]c1=O)c1ccc(Cl)c(Cl)c1
inactive: [1] 16.1% | [2] 39% | [3] 79.1% | [4] 44.9% | [7] 45% | [8] 63.4% | [9] 60.2% | [10] 51% | [11] 17.6% | [13] 37.4% | [14] 44.9% | [15] 62.3% | [16] 12.2% | [17] 60.7% | [18] 30.9% | [19] 32.6%
active: [5] -2.08% | [6] 7.22% | [12] -3.97%
